Bioassay records from PubChem.
In the library only some 1.6% were active in any assay of this set; here they are far more common.
KCNQ2 block – rat KCNQ2 potassium channel inhibitors, primary screen, cell-based, CHO-K1, FluxOR thallium flux, B-score | AID 2156, 2009 | Potassium voltage-gated channel subfamily KQT member 2 (Rattus norvegicus), O88943 | 310,000 tested, 1.1% active | 20 min; active compounds read low | B-score at 10 µM;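 active means fluorescence ratio B-score at most minus 3 library SDs, with starting brightness B-score within 2 library SDs, cut at about -5.5 in these data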
KCNQ2 enhance – potentiators of rat KCNQ2 potassium channel; AID 2239, 2010; CHO-K1 KCNQ2, FluxOR thallium flux fluorescence; active compounds read high; Potassium voltage-gated channel subfamily KQT member 2 (Rattus norvegicus), O88943; B-score at 10 µM; 310,000 tested, 0.54% active;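 active means fluorescence ratio B-score at least 3 SD of library B-scores, with initial fluorescence B-score within 3 of them, cut at about 5.3 in these data; same plate scores as AID 2156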;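 further: B-score of peak minus minimum over baseline fluorescence ratio after K+ and Tl+ stimulus; positive B-score means potentiation of KCNQ2 with more thallium influx and brighter signal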
KCNQ2 block conf – rat KCNQ2 potassium channel inhibitors, confirmation, cell-based, thallium flux. shares compounds with KCNQ2 block. KCNQ2-expressing cells, inhibition; active compounds read low. activity change, negative = inhibition, % at 10 µM. 1,000 tested, 57% active. AID 493025, 2011
KCNQ1 spec – human KCNQ1 channel inhibition, counter-screen for KCNQ2 inhibitor project, cell-based, FluxOR thallium flux; shares compounds with KCNQ2 block; KCNQ1-expressing cells, FluxOR thallium flux fluorescence; active compounds read low; activity change, negative = inhibition, % at 10 µM; 1,000 tested, 15% active; AID 493026, 2011;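 active means activity change at least 3 SD of negative controls below their mean in both duplicate wells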;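 further: CHO cells stably transfected with KCNQ1 and depolarized by potassium stimulus; peak minus minimum fluorescence over baseline after thallium addition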
CHO Tl ctr – thallium flux change in parental CHO cells, counter-screen for KCNQ2 inhibitor project; activity change, % at 10 µM; shares compounds with KCNQ2 block; active compounds read low; 1,000 tested, 14% active; AID 493029, 2011
KCNQ2 inh confirm – rat KCNQ2 channel inhibitors, confirmation, cell-based, automated patch clamp, single concentration | shares compounds with KCNQ2 block | KCNQ2-expressing cells, automated patch clamp current | calls only at 10 µM | 550 tested, 49% active
Numbers stand for hits; – = inactive; · = no result given; + = active, no number. Unless noted, how the calls were made is not given here.

SMILES	KCNQ2 block	KCNQ2 enhance	KCNQ2 block conf	KCNQ1 spec	CHO Tl ctr	others
Cc1ccc(NC(=S)N2CCC(NC(=O)c3ccco3)CC2)cc1C	–	·	·	·	·
O=C(NCCCN1CCN(c2ccc(F)cc2)CC1)NC12CC3CC(CC(C3)C1)C2	-8.2	–	–	–	–
CN(C(=O)COc1ccc(Cl)cc1Br)C1CCCCC1	-7.75	–	-30.5%	–	–	KCNQ2 inh confirm=+
CCOc1ccc(N(CC(=O)N2CCc3ccccc32)S(=O)(=O)c2c(C)noc2C)cc1	–	·	·	·	·
COc1ccc(N2C(C(C)=O)=NN(c3ccccc3)C2c2cccs2)cc1 (stereo not drawn)	-7.19	–	-32.5%	-37.0%	-25.0%	KCNQ2 inh confirm=–
CCOC(CCn1c(SCc2cccc([N+](=O)[O-])c2)nc2ccccc2c1=O)OCC	-7.3	–	–	–	–
O=C(OC1CCCCC1)c1ccc(NC(=O)c2ccco2)cc1	–	–	·	·	·
CCn1c(=O)c(C(=O)NCc2ccccc2OC)c(O)c2ccccc21	–	·	·	·	·
O=C(Nn1c(SCc2cccc([N+](=O)[O-])c2)nc2ccccc2c1=O)c1ccccc1	-8.9	–	-38%	-40%	-32%	KCNQ2 inh confirm=+
CC(=O)NC(CC(=O)NC1CCCc2ccccc21)c1ccccc1 (stereo not drawn)	–	·	·	·	·
O=c1nc(SCc2c(F)cccc2Cl)nc(-c2ccc(Cl)cc2)[nH]1	–	–	·	·	·
C/C(=N\NC(=O)c1c[nH]c2ccccc12)c1ccc(C)o1	–	–	·	·	·
CC1CCN(C(=O)Cn2c3ccccc3c3nc4n(c(=O)c32)CCS4)CC1	–	–	·	·	·
COc1cc(C(=O)Nc2cc(C(F)(F)F)ccc2N2CCOCC2)ccc1OCC(=O)N1CCOCC1	–	·	·	·	·
Cc1ccc(C)c(NC(=S)N(Cc2ccco2)C(C)c2cccs2)c1 (stereo not drawn)	–	·	·	·	·
CCOc1ccc(N(CC(=O)N2CC=C(c3ccccc3)CC2)S(=O)(=O)c2c(C)noc2C)cc1	-8.6	–	–	–	–
Cc1cc(OC(C)C(=O)NCC2CCC(C(=O)O)CC2)c2c(C)cc(=O)oc2c1 (stereo not drawn)	–	·	·	·	·
CCC(=O)N1CCN(c2ccccc2NC(=O)c2cccc(C)c2)CC1	–	·	·	·	·
c1ccc(COc2ccccc2CNC2CCCC2)cc1	–	–	·	·	·
CC(=O)/C(C#N)=C1\NC(=O)C(Cc2ccc(F)cc2)S1 (stereo not drawn)	–	–	·	·	·
O=C(c1cccnc1)N1N=C(C2CC2)CC1(O)C(F)(F)F (stereo not drawn)	–	–	·	·	·
Cc1ccc2c(c1)C(=O)CC(c1ccc3c(c1)OCCO3)O2 (stereo not drawn)	–	–	·	·	·
O=C(Nc1ccc(F)cc1)Nc1ccccc1F	–	–	·	·	·
Cc1cc(C)c2nc(SC3CCOC3=O)cc(C)c2c1 (stereo not drawn)	–	–	·	·	·
O=C(COC(=O)c1ccc2ccccc2n1)c1ccc(F)cc1	–	–	·	·	·
SMILES	KCNQ2 block	KCNQ2 enhance	KCNQ2 block conf	KCNQ1 spec	CHO Tl ctr	others
O=C(Nc1ccccc1N1CCCCC1)c1ncoc1-c1ccc(F)cc1	-7.1	–	–	–	–
O=C(O)c1ccccc1Nc1ccnc(C(F)(F)F)c1	–	·	·	·	·
Cc1ccc(S(=O)(=O)N2CCC(C(=O)NCCCN3CCCC3=O)CC2)cc1C	–	–	·	·	·
O=C(CN1C(=O)C(c2ccccc2)Oc2cccnc21)NCc1ccccc1F (stereo not drawn)	-6.8	–	-22%	–	–	KCNQ2 inh confirm=+
CN(CCCNC(=O)c1ccccc1F)CCCNC(=O)c1ccccc1F	–	·	·	·	·
Cc1ccccc1NC(=O)OCc1ccccc1	–	–	·	·	·
Fc1ccc(C(c2ccc(F)cc2)N2CCN(C/C=C/c3ccccc3)CC2)cc1	-8.6	–	–	–	–
Cc1ccc(OCC(=O)N(Cc2ccccc2)c2ccccn2)cc1	-8.2	–	–	–	–
Clc1ccccc1-c1nnc2n1-c1ccccc1SC2	–	·	·	·	·
CCn1c(=O)c(C(=O)NCc2ccc(F)cc2)c(O)c2ccccc21	-6.72	–	–	–	–
CC(Oc1ccc2ccccc2c1)C(=O)NNC(=O)Nc1ccccc1 (stereo not drawn)	–	–	·	·	·
CCOC(=O)CSc1nnc(CNc2ccccc2Cl)n1-c1ccccc1	-6.7	–	-25%	–	–	KCNQ2 inh confirm=+
Cn1c(=NC(=O)CCS(=O)(=O)c2ccccc2)sc2cc(F)ccc21	–	·	·	·	·
CCCCCCCOC1(c2ccccc2)OC(=O)c2ccccc21 (stereo not drawn)	-8.5	–	-22%	–	–	KCNQ2 inh confirm=–
